From PubChem
Sampled rows, rich in hits. Any-hit rate of the full collection: about 2.9%.
KDM5B inhibitor = Primary screen for KDM5B Histone Demethylases FDH-coupled qHTS. Lysine-specific demethylase 5B (Homo sapiens), Q9UGL1. KDM5B demethylase, FDH-coupled NADH fluorescence (FDH is formaldehyde dehydrogenase). Potency, µM (series often up to 57.7 µM), hits mostly inhibitors. 220,000 compounds, 2.6% hits; also: potency is read from the fitted curve at half-maximal effect; 0% is about no effect; nearly all actives have a fitted effect of over 70% in size
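qHTS format, multiple compound concentrations. Buffer 50 mM HEPES pH 7.5/0.01% Tween-20; 200 nM KDM5BΔAP final; 10 min compound preincubation; substrate-mix levels 12.5 µM peptide, 25 µM α-KG, 0.25 mM NAD⁺; 30 min RT; ΔRFU.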
HEK293 viab = GF-AFC viability counterscreen for inhibitors of alpha-synuclein gene (SNCA) expression; HEK-293-SNCA-luc viability, GF-AFC fluorescence, 24 h; Potency, µM (doses to about 57.1 µM), without a hit: at the top dose activity change, negative = cytotoxicity, usual class: cytotoxic; 150,000 compounds, 0.12% hits;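 also: potency is read from the fitted curve at half-maximal effect; 0% = DMSO-treated cells and -100% = medium-only wells without cells; nearly all actives have a fitted effect of over 30% in size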
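Cytotoxicity counterscreen: after 24 h compound treatment of genome-edited SNCA-luciferase HEK-293 cells, live-cell protease substrate GF-AFC read by fluorescence after 30 min; activity scaled between DMSO (0%) and medium-only (-100%), curves Hill-fitted.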
SNCA expr inhib = Primary qHTS assay for inhibitors of alpha-synuclein gene (SNCA) expression; Potency, µM (doses to about 57.2 µM), inactives show at the highest dose activity change, negative = inhibition, usual class: inhibitors; HEK-293 SNCA-luciferase knock-in, luminescence, 24 h; 140,000 compounds, 0.17% hits; AID 1671194, 2021;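 also: potency is read from the fitted curve at half-maximal effect; plate controls were DMSO cells for no effect and cell-free wells for full effect; nearly all actives have a fitted effect of over 45% in size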
IP6K1 inhibitor = Primary qHTS assay for small molecule inhibitors of Inositol hexaphosphate kinase 1 (IP6K1); Inositol hexakisphosphate kinase 1 (Homo sapiens), Q92551; IP6K1 kinase, ADP-Glo luminescence, 2 h; active compounds read low; activity change, % (series mostly up to about 58 µM); 140,000 compounds, 0.81% hits; in the data active = activity change below about -25%; also: % is scaled to controls: 0 for no effect and ±100 for the full control effect
Target sequence (Q92551 whole entry, looked up): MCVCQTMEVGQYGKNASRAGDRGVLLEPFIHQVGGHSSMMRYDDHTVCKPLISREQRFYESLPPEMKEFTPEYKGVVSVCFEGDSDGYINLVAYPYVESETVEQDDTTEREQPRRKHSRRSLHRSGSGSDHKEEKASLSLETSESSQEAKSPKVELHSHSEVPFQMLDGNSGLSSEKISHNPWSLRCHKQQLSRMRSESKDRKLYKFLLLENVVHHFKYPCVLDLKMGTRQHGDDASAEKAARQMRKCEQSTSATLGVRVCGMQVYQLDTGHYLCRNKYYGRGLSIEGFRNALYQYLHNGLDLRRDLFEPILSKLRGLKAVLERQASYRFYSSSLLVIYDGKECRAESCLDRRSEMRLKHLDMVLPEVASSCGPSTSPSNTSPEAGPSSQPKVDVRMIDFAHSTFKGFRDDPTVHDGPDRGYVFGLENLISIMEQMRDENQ
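ADP-Glo luminescence measures ADP made by human IP6K1 during a 2 h RT reaction with ATP/IP6 (mix at 1.3 mM/130 uM); top library doses 57.5 and 19.1 uM final.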
IP6K1 conf = Confirmatory qHTS assay for small molecule inhibitors of Inositol hexaphosphate kinase 1 (IP6K1); shares compounds with IP6K1 inhibitor; recombinant IP6K1 kinase, ADP-Glo luminescence, 2 h; Potency, µM (top dose mostly 49 µM), for the others: top-dose activity change, negative = inhibition, hits mostly inhibitors; 1,200 compounds, 13% hits; also: potency is read from the fitted curve at half-maximal effect; % is scaled to controls: 0 for no effect and ±100 for the full control effect; nearly all actives have a fitted effect of over 65% in size
* = called active by the depositor; i = inactive; ? = inconclusive; . = not tested or not shown; ! = a repeat was not active; [ ] = dose if it differs, or a comment. Unless noted, calls follow the shape of the dose curve; as a rule, active = well fitted curve in the direction sought with a large enough effect; inconclusive = small, poorly fitted or top-dose-only effect, or another doubt; inactive = no such curve, though single readings can be large; an effect the other way counts as inactive or inconclusive.

SMILES	KDM5B inhibitor	HEK293 viab	SNCA expr inhib	IP6K1 inhibitor	IP6K1 conf
Brc1ccc(CN2CCC(c3nc4ccncc4[nH]3)C2)cc1 (stereo not drawn)	?	2%	-22%	-52*!	?
Cc1ccccc1CN1C(=O)c2ccccc2Sc2ccc(C(=O)O)cc21	i	2%	0%	32	.
CCOC(=O)C1CCN(c2c(C(=O)c3ccc(OCC)cc3)cnc3ccc(OC)cc23)CC1	?	?	?	-33*	-3%
NC(=O)CSc1oc(-c2ccco2)nc1S(=O)(=O)c1ccc(Br)cc1	?	6%	-15%	-33*	?
CC(c1ccccc1)N(C)CC(=O)NC1(C#N)CCCC1 (stereo not drawn)	i	.	.	.	.
Oc1ccccc1CN1CCNc2cc(Nc3ccccc3)ncc2C1	i	?	16%[87.6 µM]	-15	.
COc1ccc(S(=O)(=O)N2CCC(C(=O)Nc3cc(C(F)(F)F)ccc3Cl)CC2)cc1	i	?	?	-43*	-12%
Cc1nc(CN2Cc3nc(N(C)c4ccccc4)ccc3OCC2=O)cs1	?	-10%[87.6 µM]	-21%[87.6 µM]	2	.
CCC(C(=O)NCc1nnc2cc(-c3nc(C4CC4)no3)ccn12)c1ccccc1 (stereo not drawn)	i	-12%	0%	11	.
N#Cc1cccc(-c2cn3c(n2)N(C(=O)C2CCC2)CCC3)c1	22µM*	-6%	40%	12	.
CCCCCCCCOc1ccccc1C(=O)Nc1ccc(C(=O)OCC[N+](C)(CC)CC)cc1	.	?	9%[25.6 µM]	-37*	?
O=C(NCCc1ccccc1)c1ccc2nnc(C3CC3)n2c1	.	2%[87.6 µM]	4%[87.6 µM]	-7	.
O=C(O)/C=C/c1cc(Cl)ccc1OCc1ccccc1Br	i	.	.	.	.
COc1ccc(-c2ccc(C(=O)N(C)C)c(Cl)c2)nn1	.	.	.	-46*	?
COc1ccc(-c2ccc(C(=O)N(C)c3ccccc3)cc2)nn1	.	.	.	-17	?
O=C(c1cc(Cl)ccc1F)N1CCN(C(=O)c2nnn3c2COC(c2ccccc2)C3)CC1 (stereo not drawn)	i	-10%	3%	-32*	-9%
COc1ccccc1CNC(=O)CSc1nc(-c2cccs2)nc2ccccc12	i	.	.	.	.
O=C(CCn1ncc(=O)c2ccccc21)N1CCCC1c1ccc2c(c1)OCCO2 (stereo not drawn)	i	.	.	.	.
Cc1ccc(NC(=O)CCc2nc3cccnc3n2-c2ccccc2)cc1Cl	i	-11%	5%	22	.
O=C(c1ccc(F)cc1)N1CCCC(c2nc(-c3ccc(F)cc3)no2)C1 (stereo not drawn)	.	-11%	.	-2	.
Cc1ccccc1N1CCN(C2CCCN(C/C=C/c3ccc(F)cc3)C2)CC1 (stereo not drawn)	i	2%	4%	-27*	21%
CCOc1ccc(CNC(=O)c2ccc(NC(=O)c3nnc(C)s3)cc2)cc1	i	.	.	.	.
COc1ccc(C(=O)NC2CCN(c3cc(-c4cccs4)[nH]n3)CC2)c(C)c1	?	-2%	10%	11	.
CCCCN(C)S(=O)(=O)NCc1ccnc(N2CCN(c3ccc(F)cc3)CC2)c1	i	.	.	.	.
Cc1cc(C)c2oc(C(=O)Nc3ccc(S(=O)(=O)N4CCCCC4)cc3)cc(=O)c2c1	i	6%	?	-26*	1%
SMILES	KDM5B inhibitor	HEK293 viab	SNCA expr inhib	IP6K1 inhibitor	IP6K1 conf
COc1ccc(CCc2nc3nccc(-c4ccc(OC)c(OC)c4)n3n2)cc1	28µM*	2%	16%	4	.
Cc1ccc(NC(=O)c2cnn3c(C(F)F)cc(-c4ccccc4)nc23)c(C)c1	i	5%	0%	-50*	-19%
CN(C)C/C=C/C(=O)Nc1cccc(C(=O)Nc2ccc(Nc3nccc(-c4cccnc4)n3)cc2)c1	.	?	.	-29*	?
Cc1ccc(C(=O)N(CCCN)C(c2nc3cc(Cl)ccc3c(=O)n2Cc2ccccc2)C(C)C)cc1 (stereo not drawn)	.	30µM*	.	0	.
O=C(c1ccccc1F)N1CCN(C(=O)c2nnn3c2COC(c2ccccc2)C3)CC1 (stereo not drawn)	i	-5%	?	2	.
Cc1cc(C)cc(NC(=O)CSc2nccn2-c2ccccc2)c1	i	7%	-6%	21	.
Cc1ccc(CNC(=O)c2ccc3c(c2)NC(=O)C(CS(=O)(=O)Cc2cccc(F)c2)N3)cc1 (stereo not drawn)	?	-9%	-15%	-35*	-3%
CCc1ccccc1Nc1nn2c(=O)c3ccc(C(=O)NCc4ccccc4Cl)cc3nc2s1	i	-19%	2%	-26*	1%
O=C(NCc1cccc(Cl)c1)c1ccc2nnc(C3CC3)n2c1	.	9%[87.6 µM]	-5%[87.6 µM]	-13	.
Cc1ccc2c(c1)cc1c(=O)n(Cc3cccc(Cl)c3)nc(C)n12	i	9%	5%	-30*	-7%
Nc1ccc(C(=O)O)c(O)c1	.	-10%[23.9 µM]	0%[25.6 µM]	-74*	14%
O=C(NCc1nc2ccccc2[nH]1)c1ccc2n[nH]nc2c1	i	.	.	.	.
COC(=O)[C@@H]1Cc2c([nH]c3ccccc23)[C@H]2C[C@@H](NCc3cccs3)C[C@@H](c3ccccc3F)N21	?	2%	-11%	-14	.
Brc1ccc2nc(SCCOc3ccccc3)[nH]c2c1	i	9%	78%	-32*	?
COc1cc(CNC(=O)c2ccc3c(c2)NC(C)(CNc2ccccc2)CO3)cc(OC)c1 (stereo not drawn)	?	-7%	?	-10	.
CCN(CC)S(=O)(=O)c1cc(C)c(C)c(N)c1	i	.	.	.	.
CSc1ccc(-c2ccc3c(c2)C(=O)N2CC[C@H](NC(=O)c4cccs4)[C@H]2C(=O)N3)cc1	25µM*	-10%	185%	9	.
N[C@H]1CCN2C(=O)c3cc(-c4ccc5c(c4)OCO5)ccc3NC(=O)[C@H]12	?	-13%[87.6 µM]	8%[87.6 µM]	-30*	-23%
Cn1nc(C(C)(C)C)cc1C(=O)NNC(=O)c1ccc(C(F)(F)F)cc1	i	.	.	.	.
CC(=O)NCc1ccc(-c2csc(Nc3ccc(F)cc3)n2)o1	i	.	.	.	.
Cc1ccc(Cn2c(Cc3ccccc3)nc3ccccc32)cc1	i	3%	-22%	-27*	-18%
COc1ccc(COCC(O)Cn2nc(-c3ccccc3)c3ccccc3c2=O)cc1 (stereo not drawn)	i	.	.	.	.
COc1cc(CN2CCN(S(=O)(=O)c3ccc(F)cc3)CC2)cc(OC)c1OC	?	-12%	-4%	-34*	2%
